Outcome and AC50 data for four compounds are collected here from PubChem BioAssay (EPA / NIEHS).

Activity calls are given as the source filed them. Rule for the calls: active = hit-call score of the fitted dose curve at least 0.9, where 1 is the maximum; inactive = score below 0.9.

Assay [1] can be described thus: ATG_CRE_CIS: Attagene CIS-FACTORIAL HepG2 Assay for human cAMP Responsive Element (CRE) binding protein 3 (AID 2282926). To be noted: HepG2 CRE cis-reporter, Attagene multiplexed mRNA; actives raise or lower the signal. The method in brief: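 Human liver HepG2, transient MRTU transfection, 24 h compound exposure. Total RNA → oligo(dT) RT → PCR → 6-FAM primer extension → HpaI cut → CE. Activity called both directions vs DMSO.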

The target in assay [2] is CCAAT/enhancer-binding protein beta (Homo sapiens) (UniProt P17676). Briefly: ATG_C_EBP_CIS: Attagene CIS-FACTORIAL HepG2 Assay for human CCAAT/Enhancer Binding Protein (C/EBP) beta (AID 2282927). The note with it: HepG2 Attagene cis-factorial transcription factor reporter; actives raise or lower the signal. The method in brief: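 Endogenous C/EBPb-driven reporter transcripts measured in transfected human HepG2 cells at 24 h via RT-PCR and capillary electrophoresis of labelled fragments. Activity fitted in both directions relative to DMSO baseline.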
Sequence of CCAAT/enhancer-binding protein beta (Homo sapiens) (P17676 whole entry, looked up, the tested form may be a part): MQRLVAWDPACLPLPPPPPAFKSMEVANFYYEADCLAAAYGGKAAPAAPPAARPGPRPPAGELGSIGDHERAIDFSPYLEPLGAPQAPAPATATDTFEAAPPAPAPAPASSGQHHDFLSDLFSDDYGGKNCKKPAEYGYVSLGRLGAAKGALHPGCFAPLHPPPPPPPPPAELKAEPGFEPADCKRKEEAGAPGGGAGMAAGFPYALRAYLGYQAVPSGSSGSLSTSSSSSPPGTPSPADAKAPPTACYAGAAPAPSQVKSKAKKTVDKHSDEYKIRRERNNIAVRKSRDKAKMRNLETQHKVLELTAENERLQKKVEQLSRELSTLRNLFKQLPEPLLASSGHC

The nature of assay [3]: ATG_DR4_LXR_CIS: Attagene CIS-FACTORIAL HepG2 Assay for human Liver X Receptor (LXR), DR4 submotif (AID 2282929). The note with it: HepG2 Attagene DR4 cis-reporter, mRNA transcription; actives raise or lower the signal. The gist of the method: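 Measures endogenous transcription factor activity via a DR4-driven reporter transcript in human HepG2 cells. Compounds incubated 24 h; mRNA quantified by RT-PCR and capillary electrophoresis, analysed as gain or loss of signal versus DMSO.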

Assay [4] in a line: ATG_AP_2_CIS: Attagene CIS-FACTORIAL HepG2 Assay for human Activator Protein 2 (AP-2) (AID 2282932). To be noted: HepG2 AP-2 cis-reporter, Attagene transcription factor profiling; actives raise or lower the signal. The gist of the method: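 HepG2, transient MRTU transfection, cis-regulated reporters; 24 h compound exposure; RNA isolated, RT-PCR, 6-FAM labelling, HpaI digest, CE fluorescence. DMSO = negative control/baseline, bidirectional fit.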

Assay [5] in a line: ATG_BRE_CIS: Attagene CIS-FACTORIAL HepG2 Assay for human Bone Morphogenetic Protein (BMP) Response Element (BRE) (AID 2282933). The note with it: HepG2 BMP response element reporter, Attagene transcription factor profiling; actives raise or lower the signal. The gist of the method:
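Read-out: reporter mRNA induction quantified by RT-PCR and capillary electrophoresis after 24 h chemical exposure of transfected HepG2 cells. Endogenous factor activity on the BMP response element; gain or loss fitted against DMSO baseline.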

The target of assay [6] is Transcription factor E2F1 (Homo sapiens) (UniProt Q01094). Briefly: ATG_E2F_CIS: Attagene CIS-FACTORIAL HepG2 Assay for human E2F Transcription Factor 1 (AID 2282935). The note with it: HepG2 Attagene cis-reporter, E2F reporter RNA transcripts; actives raise or lower the signal. The gist of the method: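 Cis-element reporter mRNA induction in transiently transfected HepG2, 24 h exposure. Activity fitted in both directions relative to DMSO negative control.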
Sequence of Transcription factor E2F1 (Homo sapiens) (Q01094 whole entry, looked up): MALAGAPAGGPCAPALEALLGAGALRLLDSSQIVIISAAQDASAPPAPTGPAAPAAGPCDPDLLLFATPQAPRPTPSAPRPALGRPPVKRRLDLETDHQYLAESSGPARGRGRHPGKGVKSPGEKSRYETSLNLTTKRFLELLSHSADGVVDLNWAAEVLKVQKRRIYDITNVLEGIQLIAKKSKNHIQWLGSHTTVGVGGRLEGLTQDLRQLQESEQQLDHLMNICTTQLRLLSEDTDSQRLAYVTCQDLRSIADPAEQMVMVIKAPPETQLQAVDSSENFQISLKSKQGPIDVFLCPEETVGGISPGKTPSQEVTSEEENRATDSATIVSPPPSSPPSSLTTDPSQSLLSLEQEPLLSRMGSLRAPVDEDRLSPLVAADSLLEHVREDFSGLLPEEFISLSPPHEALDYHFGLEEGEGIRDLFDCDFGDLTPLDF

Assay [7] in a line: ATG_EGR_CIS: Attagene CIS-FACTORIAL HepG2 Assay for human Early Growth Response 1 (EGR1) (AID 2282938). The note with it: HepG2 Attagene CIS-FACTORIAL EGR reporter mRNA; actives raise or lower the signal. The method in brief: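 Cell-based multiplex transcription assay: HepG2 carrying transfected cis-element reporter units, 24 h chemical treatment. Fluorescence from capillary electrophoresis of RT-PCR products gives mRNA levels; fitting is bidirectional relative to DMSO.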

A short description of assay [8]: ATG_M_19_CIS: Attagene CIS-FACTORIAL HepG2 Assay for M19 Transcription Factor (Internal Marker) (AID 2282939). The note with it: HepG2 Attagene CIS-FACTORIAL M19 internal marker reporter; actives raise or lower the signal. The method in brief: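 Readout: fluorescent reporter-transcript fragments by capillary electrophoresis after RT-PCR. Human HepG2 liver cells carried transfected MRTU constructs reporting endogenous transcription-factor activity; exposure 24 h. Gain or loss of signal fitted relative to DMSO.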

Assay [9] in a line: ATG_Ets_CIS: Attagene CIS-FACTORIAL HepG2 Assay for human Erythroblast Transformation Specific (ETS) (AID 2282941). To be noted: HepG2 ETS cis-reporter transcription, actives raise or lower the signal. The gist of the method: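 Human HepG2 hepatoma cells were transiently transfected with promoter-driven reporter constructs and treated for 24 hours. Reporter transcripts were quantified by RT-PCR with fluorescent primer extension; bidirectional curve fitting used DMSO as reference.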

Assay [10] deals with Hepatocyte nuclear factor 3-beta (Homo sapiens) (UniProt Q9Y261). Briefly: ATG_FoxA2_CIS: Attagene CIS-FACTORIAL HepG2 Assay for human Forkhead box A2 (FOXA2) (AID 2282942). To be noted: HepG2 cis-reporter transcription factor activity, 24 h; actives raise or lower the signal. The gist of the method:
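In transiently transfected human HepG2 cells, promoter-driven reporter mRNA levels after 24 h chemical exposure are determined via RT-PCR with capillary electrophoresis. DMSO serves as baseline for bidirectional fitting.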

A short description of assay [11]: ATG_FoxO_CIS: Attagene CIS-FACTORIAL HepG2 Assay for human Forkhead box O (FoxO) (AID 2282943). The note with it: HepG2 Attagene cis-reporter, FoxO element, mRNA; actives raise or lower the signal. The gist of the method: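 Endogenous transcription factor activity read from multiplexed cis-promoter reporter transcripts in transiently transfected HepG2, 24 h after dosing. Reporter RNA measured via RT-PCR plus capillary electrophoresis of FAM-labeled products; gain or loss relative to DMSO.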

Assay [12] is described as follows: ATG_GATA_CIS: Attagene CIS-FACTORIAL HepG2 Assay for human GATA Binding Protein (AID 2282944). To be noted: HepG2 GATA cis-element reporter, Attagene multiplex mRNA; actives raise or lower the signal. The method in brief:
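Read-out: fluorescent reporter mRNA fragments resolved by capillary electrophoresis after RT-PCR. Human liver HepG2 cells carried transiently transfected cis-regulated reporter constructs; chemicals incubated 24 h; gain or loss of signal fitted relative to DMSO.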

Assay [13] is described as follows: ATG_GLI_CIS: Attagene CIS-FACTORIAL HepG2 Assay for human Zinc Finger Protein GLI1 (AID 2282945). The note with it: HepG2, Attagene cis-factorial reporter mRNA, GLI element; actives raise or lower the signal. The method in brief: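 Bidirectional curve fits relative to DMSO, using reporter mRNA levels from RT-PCR plus capillary electrophoresis. Cells were HepG2 transiently carrying cis-regulated reporter constructs, harvested 24 h after dosing.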

A short description of assay [14]: ATG_M_06_CIS: Attagene CIS-FACTORIAL HepG2 Assay for M06 Transcription Factor (Internal Marker) (AID 2282950). The note with it: HepG2 Attagene CIS-FACTORIAL M06 internal marker reporter; actives raise or lower the signal. The method in brief: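 Terse: HepG2, transient MRTU transfection (FuGene 6), 24 h dosing; total RNA, oligo(dT) RT, PCR, FAM label, HpaI cut, capillary electrophoresis; bidirectional fit vs DMSO baseline; background-control endpoint.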

A short description of assay [15]: ATG_MRE_CIS: Attagene CIS-FACTORIAL HepG2 Assay for human Metal Responsive Element (MRE) (AID 2282954). To be noted: HepG2 MRE cis-reporter transcription, Attagene multiplex; actives raise or lower the signal. The gist of the method: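 Transient MRTU transfection of HepG2 (FuGene 6); 24 h dosing; total RNA → oligo(dT) RT, PCR, 6-FAM primer extension, HpaI cut, CE. Bidirectional fit vs DMSO.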

The target in assay [16] is Paired box protein Pax-6 (Homo sapiens) (UniProt P26367). The assay is described as follows: ATG_Pax6_CIS: Attagene CIS-FACTORIAL HepG2 Assay for human Paired Box 6 (PAX6) (AID 2282956). To be noted: HepG2 CIS-FACTORIAL PAX6 reporter transcription, RNA readout; actives raise or lower the signal. The method in brief: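 Multiplexed cis-reporter HepG2 system; 24 h treatment; reporter mRNA read by RT-PCR/CE fluorescence; bidirectional fit vs DMSO.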
Sequence of Paired box protein Pax-6 (Homo sapiens) (P26367 whole entry, looked up): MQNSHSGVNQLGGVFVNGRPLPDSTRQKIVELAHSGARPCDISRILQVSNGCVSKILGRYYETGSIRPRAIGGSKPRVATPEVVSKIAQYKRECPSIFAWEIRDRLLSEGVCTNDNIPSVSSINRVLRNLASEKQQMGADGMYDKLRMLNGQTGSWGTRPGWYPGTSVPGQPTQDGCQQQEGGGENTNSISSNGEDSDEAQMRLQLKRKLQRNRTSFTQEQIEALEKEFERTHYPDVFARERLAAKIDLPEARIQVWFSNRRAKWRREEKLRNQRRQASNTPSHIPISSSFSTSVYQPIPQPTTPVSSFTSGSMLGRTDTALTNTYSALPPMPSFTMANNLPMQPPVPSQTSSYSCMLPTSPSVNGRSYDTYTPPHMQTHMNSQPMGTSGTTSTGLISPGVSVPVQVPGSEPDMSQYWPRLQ

Assay [17] is described as follows: ATG_PXRE_CIS: Attagene CIS-FACTORIAL HepG2 Assay for human Pregnane X Receptor Element (PXRE) (AID 2282957). To be noted: HepG2 Attagene CIS-FACTORIAL PXRE reporter, mRNA; actives raise or lower the signal. The gist of the method:
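Transfect HepG2 with MRTUs (cis promoter elements); dose chemical, incubate 24 h; isolate RNA, RT with oligo(dT), PCR, 6-FAM label, HpaI cut, CE. Gain/loss fit vs DMSO.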

A short description of assay [18]: ATG_Sox_CIS: Attagene CIS-FACTORIAL HepG2 Assay for human SRY-box transcription factor (SOX) (AID 2282960). The note with it: HepG2 Attagene cis-factorial SOX reporter, mRNA; actives raise or lower the signal. The method in brief:
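After 24 h of chemical treatment, transfected HepG2 reporter cells are lysed for total RNA. Transcript levels come from RT-PCR with labelled primer extension and capillary electrophoresis, analysed bidirectionally versus DMSO.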

The target of assay [19] is Transcription factor Sp1 (Homo sapiens) (UniProt P08047). The assay is described as follows: ATG_Sp1_CIS: Attagene CIS-FACTORIAL HepG2 Assay for human Specificity Protein 1 (Sp1) (AID 2282961). The note with it: HepG2 Sp1 cis-reporter transcription, actives raise or lower the signal. The gist of the method: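 Sp1-driven reporter mRNA, read as capillary electrophoresis fluorescence after RT-PCR, in transiently transfected HepG2 cells dosed for 24 h; signal change in either direction relative to DMSO.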
Sequence of Transcription factor Sp1 (Homo sapiens) (P08047 whole entry, looked up): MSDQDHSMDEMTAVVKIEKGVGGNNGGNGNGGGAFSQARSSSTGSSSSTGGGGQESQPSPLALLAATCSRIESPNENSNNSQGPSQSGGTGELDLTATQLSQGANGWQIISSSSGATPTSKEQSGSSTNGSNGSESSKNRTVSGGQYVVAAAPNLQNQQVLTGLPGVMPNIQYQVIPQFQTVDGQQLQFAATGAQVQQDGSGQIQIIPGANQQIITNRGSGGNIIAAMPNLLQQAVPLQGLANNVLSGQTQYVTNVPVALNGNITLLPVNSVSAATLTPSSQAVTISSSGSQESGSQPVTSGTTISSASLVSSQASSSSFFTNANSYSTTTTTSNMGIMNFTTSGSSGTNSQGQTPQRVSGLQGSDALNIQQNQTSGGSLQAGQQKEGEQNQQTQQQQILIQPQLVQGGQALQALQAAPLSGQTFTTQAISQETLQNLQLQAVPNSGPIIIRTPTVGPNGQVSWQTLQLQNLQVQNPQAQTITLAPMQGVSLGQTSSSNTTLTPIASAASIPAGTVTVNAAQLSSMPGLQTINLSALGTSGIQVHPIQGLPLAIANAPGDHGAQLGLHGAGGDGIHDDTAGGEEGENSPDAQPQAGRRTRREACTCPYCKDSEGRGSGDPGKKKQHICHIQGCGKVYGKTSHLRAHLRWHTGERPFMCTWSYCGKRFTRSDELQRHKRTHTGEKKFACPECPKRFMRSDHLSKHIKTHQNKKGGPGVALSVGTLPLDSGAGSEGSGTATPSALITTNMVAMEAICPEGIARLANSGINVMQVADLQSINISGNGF

Assay [20] in a line: ATG_SREBP_CIS: Attagene CIS-FACTORIAL HepG2 Assay for human Sterol Regulatory Element Binding (SREBP) (AID 2282962). To be noted: HepG2 Attagene cis-factorial SREBP reporter, mRNA; actives raise or lower the signal. The gist of the method: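 mRNA induction of transfected cis-promoter reporters in HepG2 cells, 24 h post-dose. Detection: RT-PCR with 6-FAM-labelled products, HpaI digest, capillary electrophoresis. DMSO served as negative control and baseline.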

Sequence of Hepatocyte nuclear factor 3-beta (Homo sapiens) (Q9Y261 whole entry, looked up): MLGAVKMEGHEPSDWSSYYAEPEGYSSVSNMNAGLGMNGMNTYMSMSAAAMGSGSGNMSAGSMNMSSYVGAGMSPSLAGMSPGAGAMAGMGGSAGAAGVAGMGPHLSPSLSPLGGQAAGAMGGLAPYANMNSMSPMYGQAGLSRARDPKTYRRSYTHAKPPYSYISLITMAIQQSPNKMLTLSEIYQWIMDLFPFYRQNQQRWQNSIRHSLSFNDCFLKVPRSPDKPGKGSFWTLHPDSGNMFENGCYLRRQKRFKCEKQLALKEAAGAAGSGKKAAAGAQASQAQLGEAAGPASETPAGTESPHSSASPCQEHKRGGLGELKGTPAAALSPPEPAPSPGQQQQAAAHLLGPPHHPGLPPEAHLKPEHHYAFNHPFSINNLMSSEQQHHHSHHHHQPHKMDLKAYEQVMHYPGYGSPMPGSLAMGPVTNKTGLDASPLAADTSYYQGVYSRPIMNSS

The AC50 is the concentration giving half of the maximal activity seen. As for `C[C@]12CCC(=O)C(O)=C1CC[C@@H]1[C@@H]2CC[C@]2(C)C(=O)CC[C@@H]12`, the call in assay [1], in assay [2], in [3], in assay [4], in assay [5] and in [6] was inactive. Further, the result in [7], in [8], in [9], in assay [10], in [11] and in [12] was inactive. In addition, the compound was classed as inactive in [13], in [14], in assay [15], in [16], in assay [18] and in [19]. Moreover, the AC50 in assay [17] is 11.2 µM (active); in assay [20], 27.6 µM (active).

Regarding `CCc1cccc(C)c1N(C(=O)CCl)[C@@H](C)COC`, the compound was called inactive in assay [1], in assay [2], in [3], in assay [4], in [5] and in assay [6]. For the same compound, the call in [8], in assay [9], in assay [10], in assay [11], in assay [12] and in [13] was inactive. The compound was called inactive in assay [14], in assay [16], in assay [18], in assay [19] and in [20]. The results for the AC50 in assay [7], in assay [15] and in assay [17] were 57.9 µM (active), 31.3 µM (active) and 0.474 µM (active), respectively.

In the case of `O=C(NCNC(=O)NC1C(=O)NC(=O)N1CO)NC1C(=O)NC(=O)N1CO` (stereo not given), the compound was called inactive in assay [1], in [2], in [3], in assay [4], in assay [5] and in assay [6]. The call in assay [7], in assay [8], in assay [9], in [10], in [11] and in [12] was inactive. Also, the compound was classed as inactive in assay [13], in assay [14], in assay [17], in assay [18], in assay [19] and in assay [20]. Further, the values for the AC50 in [15] and in assay [16] were 162 µM (active) and 133 µM (active), respectively.

Take `CC(C)(O)C#N`: the call in [1], in assay [2], in assay [3], in [4], in assay [5] and in assay [6] was inactive. In addition, the call in [7], in assay [8], in [9], in assay [10], in assay [11] and in [12] was inactive. Moreover, the call in [13], in assay [14], in assay [15], in [16], in [18] and in assay [19] was inactive. In addition, in assay [20], the result was inactive. In addition, in [17], the AC50 was 27.4 µM (active).
